# Hits are enriched below; roughly 3.2% of the tested compounds scored in any of these assays.
# PNC assembly inh = blocks assembly of the perinucleolar compartment; activity change (PNC), negative = inhibition, % at 10 µM; hit rate 3.1% among 140,000; PC3M PTB-GFP, PNC prevalence imaging, 16 h; active compounds read low;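 active = readout at or below -70, meaning at least 70% loss of cells showing the perinucleolar compartment, a nuclear body marking cancer cells; inconclusive = readout between -30 and a set limit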;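 note: plate controls were DMSO wells for no effect and camptothecin positive control wells for full effect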
#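 PC3M cells stably expressing PTB-GFP, 750–1000 cells/well, treated 16 h at 37 °C with compound (23 nl of library stock), in duplicate. After paraformaldehyde fixation and Hoechst stain, imaged at 20x; PNC prevalence scored by image analysis.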
# ALOX12 inhib = inhibitors of human 12-lipoxygenase (ALOX12); P18054; purified 12-hLO, xylenol orange hydroperoxide absorbance; Potency, µM (titrated, usually from 57.1 µM), for the others: at the highest dose activity change, negative = inhibition, actives largely listed as inhibitors; hit rate 0.12% among 150,000; AID 1452; note: potency is the fitted concentration of half-maximal effect; nearly all actives have a fitted effect of over 55% in size
#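 Purified human 12hLO (150 nM), preincubated 15 min with compound, then 40 uM arachidonic acid for 30 min, room temperature, Hepes pH 7.0 with 0.01% Triton X-100. Hydroperoxide detected by ferrous iron/xylenol orange; 573/405 nm absorbance ratio gives reaction progress.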
# ALOX15B inhib = 15-hLO-2 (ALOX15B) enzyme inhibition | hit rate 0.56% among 110,000 | Potency, µM (titrated, usually from 57.1 µM), without a hit: top-dose activity change, negative = inhibition, usual class: inhibitors | O15296 | purified 15hLO-2, xylenol orange hydroperoxide absorbance; note: potency is the fitted concentration of half-maximal effect; nearly all actives have a fitted effect of over 60% in size
# Target sequence (O15296 whole entry, looked up): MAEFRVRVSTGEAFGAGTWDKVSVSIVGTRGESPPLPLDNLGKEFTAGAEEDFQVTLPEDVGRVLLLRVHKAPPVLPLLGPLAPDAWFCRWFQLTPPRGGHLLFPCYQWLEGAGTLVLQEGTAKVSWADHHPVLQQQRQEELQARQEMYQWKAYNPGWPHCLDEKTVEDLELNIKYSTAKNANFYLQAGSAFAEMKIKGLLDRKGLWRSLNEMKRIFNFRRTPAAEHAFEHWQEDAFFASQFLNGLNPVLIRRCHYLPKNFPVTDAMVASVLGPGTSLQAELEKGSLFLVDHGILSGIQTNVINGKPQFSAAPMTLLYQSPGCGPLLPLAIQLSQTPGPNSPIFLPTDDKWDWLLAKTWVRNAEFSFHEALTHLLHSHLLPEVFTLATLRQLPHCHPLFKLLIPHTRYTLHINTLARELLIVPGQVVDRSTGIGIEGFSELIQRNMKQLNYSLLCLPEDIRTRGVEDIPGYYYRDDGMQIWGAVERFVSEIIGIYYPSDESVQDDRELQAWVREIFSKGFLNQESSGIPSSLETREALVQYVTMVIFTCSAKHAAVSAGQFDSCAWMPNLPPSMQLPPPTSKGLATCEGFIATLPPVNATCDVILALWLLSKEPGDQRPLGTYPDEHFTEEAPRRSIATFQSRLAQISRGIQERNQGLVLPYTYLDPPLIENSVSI
#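 Purified human 15hLO-2 (50 nM final) preincubated with compounds 15 min at room temperature in 25 mM Hepes pH 7.5, 0.01% Triton X-100, then 45 uM arachidonic acid added for 90 min; hydroperoxide detected via ferrous/xylenol orange, 573/405 nm absorbance ratio.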
# * = called active by the depositor; u = inconclusive; x = no result given; [ ] = remark or other dose. Unless noted, calls come from the whole dose curve; as a rule, active = well fitted curve in the direction sought with a large enough effect; inconclusive = small, poorly fitted or top-dose-only effect, or another doubt; inactive = no such curve, though single readings can be large; an effect the other way counts as inactive or inconclusive. Unless noted, % is set by controls: 0 for no effect and ±100 for the full control effect.
SMILES,PNC assembly inh,ALOX12 inhib,ALOX15B inhib
Cc1ccccc1C(=O)NC(=S)NCCc1ccccc1,-9.5,u,x
O=C(NCCC1=CCCCC1)C1CCN(C(=O)c2ccc(Br)cc2)CC1,19.7,-0.7%,x
CCC(C)N(C)Cc1cccc(C2(O)CCN(S(=O)(=O)c3ccc(F)c(C)c3)CC2)c1 (stereo unspecified),-113.4*,0.7%,x
CCOc1cc(NC(=O)C2CCCCC2)c(OCC)cc1NC(=O)c1ccco1,-14.0,0.1%,2.2%
O=C1C2CCCN2C(c2ccc(F)cc2)N1c1ccc(Cl)cc1 (stereo unspecified),-98.4*,-12.9%,9.5%
CCn1c(C(=O)N2CCc3ccccc3C2)cc2oc3ccccc3c21,2.0,-7.9%,8.3%
CN1CCN(c2ncc3nc(CCc4ccccc4)c(=O)n(CCC#N)c3n2)CC1,x,7.6%,16.1%
COC(=O)N1CCN(c2ccc(OC)cc2)CC1,16.8,-0.7%,2.2%
N/C(CN1CCCC1=O)=N\O,28.7,3.3%,5.7%
O=C(Nc1nc(-c2ccc(Oc3ccccc3)cc2)cs1)C1=COCCO1,82.2,-6.5%,x
CCCN1CC=C2C(C#N)=C(N)C(C#N)(C#N)C(c3cccc(OC)c3OC)C2C1 (stereo unspecified),-95.2*,-1.0%,14.1%
CCCCNC(=S)N=Nc1c(O)n(Cc2ccccc2)c2ccccc12,39.5,-5.9%,x
Cc1ccc(OCC(=O)Nc2ccc(F)cc2)cc1C,-100.0*,0.8%,x
CCCN1Cc2cccc(C(=O)Nc3ccc4c(c3)OCCO4)c2C1=O,-105.7*,1.6%,-1.8%
Cn1nc(-c2ccc(C(=O)O)cc2)c2ccccc2c1=O,35.2,3.9%,0.8%
Cc1ccc(S(=O)(=O)NC(CC(=O)N2CCc3ccccc32)c2ccco2)cc1 (stereo unspecified),15.6,-8.0%,-5.2%
CC(NC(=O)C1CC2CCCC(C1)C2=O)c1ccccc1 (stereo unspecified),-18.4,1.9%,4.2%
NC(=O)c1cc2ccccc2oc1=NCc1ccccc1,39.7,-6.7%,3.0%
Cc1ccsc1C(=O)Nc1ccc(F)c([N+](=O)[O-])c1,-81.0*,0.4%,x
NC(=O)c1cccnc1Oc1cccc(Cl)c1,u,-2.1%,-4.8%
C=CCNC(=S)NNC(=O)c1ccc(OCCCC)cc1,-121.7*,-2.5%,x
O=C(CCN1C(=O)/C(=C/C=C/c2ccccc2)SC1=S)Nc1nc2ccccc2s1,65.2,-0.5%,x
O=C(O)C1CCN(S(=O)(=O)c2ccc(Oc3ccccc3)cc2)CC1,-82.6*,-2.0%,-3.2%
COCCn1c(SCC(=O)N2CCCc3ccccc32)nc2c(c1=O)SC(C)C2 (stereo unspecified),-108.4*,7.9%,-4.7%
Cc1ccc(S(=O)(=O)N2CCN(S(=O)(=O)c3ccccc3)C2)cc1,-21.7,-1.9%,-0.9%
SMILES,PNC assembly inh,ALOX12 inhib,ALOX15B inhib
CCOc1ccccc1OCC(=O)Nc1ccc(S(=O)(=O)Nc2ncccn2)cc1,55.5,5.7%,x
CC(C)(C)C(=O)NC(=S)NCCc1ccccc1,-3.1,12.6µM*,12.6µM*
CCC(CC)C(=O)Nc1cc(=O)n(C)c(=O)n1C,-12.3,-4.9%,-2.5%
COc1ccc(C/C(C)=N/NC(=O)c2cccnc2)cc1,3.1,6.8%,x
CN(C)C(=O)N1CCCC(C(=O)NCCc2ccccc2)C1 (stereo unspecified),9.5,1.6%,u
COCCN(CC(=O)NCc1ccc2c(c1)OCO2)C(=O)CCC(=O)Nc1nccs1,-100.0*,1.6%,x
COc1ccc(-c2nc3cnc(Nc4cccc(OC)c4)nc3n(C)c2=O)cc1,x,x,6.0%
CC(=O)Nc1ccc(NC(=O)CNS(=O)(=O)c2ccc(C)cc2)cc1,30.1,-2.5%,2.9%
CN(C)c1ccc(NC(=O)/C=C/c2ccccc2Cl)cc1,21.7,0.5%,x
Cc1cc(C)nc(SCc2nnc(SCC(=O)Nc3nc(-c4ccccc4)cs3)n2C)n1,-11.6,0.8%,x
COc1ccc2cc(CN(CC3CCCO3)S(=O)(=O)c3ccc(C(C)=O)cc3)c(=O)[nH]c2c1 (stereo unspecified),29.5,-5.4%,-2.4%
COC(=O)C1=C(C)OC(N)=C(C#N)C1c1ccco1 (stereo unspecified),u,-2.4%,x
CC(C)(C)C(=O)Nc1ccccc1C(=O)NCc1ccco1,-137.9*,-6.4%,-7.7%
COC(=O)c1ccc(-c2nn(C)c(=O)c3ccccc23)cc1,-108.4*,-0.2%,-5.6%
COc1ccc(-c2nc(-c3ccccc3)c(Nc3ccc4ccccc4c3)o2)cc1,x,0.3%,x
O=C(Cn1c(=O)n(CCCC(=O)NC2CCCC2)c(=O)c2ccccc21)NCCC1=CCCCC1,u,-3.0%,-4.3%
O=C(O)CCSc1nc2ccccc2s1,u,5.2%,-9.2%
COc1ccc(CNc2ncnc3ccc(-c4cccc(NS(C)(=O)=O)c4)cc23)c(OC)c1,x,x,47.2%
C[C@@H]1CCC2[C@](C)(CO)C(O)CC[C@@]2(C)[C@@]12CC[C@](CO)(CCO)O2 (stereo partly specified),x,0.0%,2.4%
Cc1cc(OCCn2cnc3ccccc3c2=O)ccc1[N+](=O)[O-],u,-2.2%,x
CC1(C)CC(NC(=O)C2CCCCC2C(=O)O)CC(C)(C)N1 (stereo unspecified),-98.7*,-1.8%,-4.1%
O=C(N/N=C/c1cn(CCOc2ccccc2)c2ccccc12)c1ccncc1,-7.7,-1.4%,x
CCCNC(=O)C(Cc1ccccc1)NS(=O)(=O)c1ccc2c(c1)CCC(=O)N2 (stereo unspecified),5.1,-4.5%,0.0%
Cc1ccc(-c2nc3cccnc3s2)cc1NS(=O)(=O)c1ccc2c(c1)OCCO2,-108.4*,-6.6%,-7.2%
O=C1OC(N2CCN(C/C=C/c3ccccc3)CC2)c2ccccc21 (stereo unspecified),-85.8*,2.4%,-2.8%
SMILES,PNC assembly inh,ALOX12 inhib,ALOX15B inhib
Cc1noc(C)c1CN1C(=O)NC(Cc2ccccc2)(Cc2ccccc2)C1=O,-106.9*,1.4%,-8.2%
COc1cccc(-c2nc(NCc3cnc(C)cn3)c3ccccc3n2)c1,x,11.2%,13.4%
O=C(CNS(=O)(=O)c1ccccc1Br)OCC(=O)N1CCc2ccccc21,-1.4,-3.8%,6.1%
O=C(CN1CCOCC1)Nc1ncc(Cc2ccccc2Cl)s1,u,6.1%,16.6%
CN(C)c1ncc2nc(-c3ccc(Cl)cc3)c(=O)n(CCC#N)c2n1,x,x,7.6%
O=S(=O)(NCCNS(=O)(=O)c1ccc(F)cc1)c1ccc(F)cc1,22.7,1.3%,3.3%
COC(=O)NC1(C(F)(F)F)C(=O)NC(C)=C1C(=O)OC (stereo unspecified),-107.1*,-1.0%,1.4%
CCc1ccc(OCC(=O)N(C)CCC#N)c(Br)c1,-91.2*,3.9%,-2.8%
CCOc1ccccc1OCCOCCN1CC(C)OC(C)C1 (stereo unspecified),-87.4*,-3.2%,-11.1%
CCOC(=O)C1CCN(S(=O)(=O)c2ccc(C(C)=O)cc2)CC1,-100.0*,-2.4%,x
CCOC(=O)c1[nH]c2c(c1C)C(=O)CC(c1ccco1)C2 (stereo unspecified),-108.4*,-11.4%,-11.9%
Cc1c(CCC(=O)O)c(=O)oc2cc3occ(-c4ccc(F)cc4)c3cc12,u,-12.8%,-19.2%

# Screens from PubChem.
